Assay results published in PubChem BioAssay AID1159580 (chemical genetic matrix, 2015).
Several values for one entry are separate records, joined by “and”; a condition that tells them apart may be missing. Equal values may be shown once. The campaign covered roughly 5,500 compounds. About 2,000 (36%) were called active. Another 18% or so got no clear call; they are omitted. Cut-off read from the data, not from the text of the source: active = normalized growth mostly below about 0.91 (no sharp cut-off); inconclusive = no clear call, values can overlap the other calls; inactive = mostly above about 0.92. The list shows a part of the results.

Assay: chemical genetic growth profiling, strain panel (AID 1159580);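 note: tested at 20 µM; growth read once vehicle control cultures reached saturation at 30 °C; 1 = growth at the plate median or of vehicle wells; lower values mean less growth of the strain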
Conditions: S. cerevisiae deletion strains, growth OD

Measured: normalized growth

c1ccc2[nH]c(-c3cscn3)nc2c1
active: locus YDR195W, strain ref2 1.15 [resistant] | locus YEL003W, strain gim4, active compounds read low 0.132 | locus YER155C, strain BEM2 (second series), active compounds read low 0.833
inactive: locus YAL021C, strain ccr4, active compounds read low 0.964 | locus YAL026C, strain drs2, active compounds read low 0.956 | locus YAL030W, strain snc1, active compounds read low 1.01 | locus YBL061C, strain skt5, active compounds read low 1.01 | locus YBR009C, strain hhf1, active compounds read low 0.965 | locus YBR021W, strain FUR4, active compounds read low 0.946 | locus YBR023C, strain chs3, active compounds read low 0.993 | locus YBR171W, strain sec66, active compounds read low 1 | locus YBR229C, strain ROT2, active compounds read low 0.991 | locus YBR231C, strain swc5, active compounds read low 0.958 | locus YBR279W, strain paf1, active compounds read low 1.01 | locus YCL011C, strain gbp2, active compounds read low 0.982 | locus YCL016C, strain dcc1, active compounds read low 0.95 | locus YCL029C, strain bik1, active compounds read low 0.945 | locus YCL061C, strain MRC1, active compounds read low 0.991 | locus YCL069W, strain vba3, active compounds read low 0.996 | locus YCR088W, strain abp1, active compounds read low 1.01 | locus YDL005C, strain med2, active compounds read low 1.02 | locus YDL035C, strain GPR1, active compounds read low 0.996 | locus YDL040C, strain nat1, active compounds read low 1.01 | locus YDL074C, strain BRE1, active compounds read low 0.94 | locus YDL101C, strain DUN1, active compounds read low 1.01 | locus YDL134C, strain PPH21, active compounds read low 0.998 | locus YDL185W, strain tfp1, active compounds read low 1.01 | locus YDL192W, strain arf1, active compounds read low 1.01 | locus YDR069C, strain doa4, active compounds read low 0.988 | locus YDR101C, strain arx1, active compounds read low 0.945 | locus YDR137W, strain rgp1, active compounds read low 0.91 | locus YDR159W, strain sac3, active compounds read low 0.965 | locus YDR162C, strain NBP2, active compounds read low 1.01 | locus YDR297W, strain sur2, active compounds read low 1.03 | locus YDR318W, strain mcm21, active compounds read low 0.998 | locus YDR334W, strain swr1, active compounds read low 0.998 | locus YDR335W, strain msn5, active compounds read low 1.02 | locus YDR388W, active compounds read low 1.01 | locus YDR392W, strain spt3, active compounds read low 0.867 | locus YDR502C, strain sam2, active compounds read low 0.971 | locus YEL037C, strain rad23, active compounds read low 0.991 | locus YEL061C, strain CIN8 (second series), active compounds read low 1 | locus YEL061C, strain CIN8, active compounds read low 0.987 | locus YER015W, strain faa2, active compounds read low 0.997 | locus YER016W, strain bim1, active compounds read low 0.995 | locus YER110C, active compounds read low 1.02 | locus YER111C, strain swi4, active compounds read low 1.01 | locus YER155C, strain BEM2, active compounds read low 0.991 | locus YER167W, strain BCK2, active compounds read low 0.997 | locus YFR010W, strain ubp6, active compounds read low 0.986 | locus YGL078C, strain dbp3, active compounds read low 1.01 | locus YGL086W, strain mad1, active compounds read low 0.959 | locus YGL167C, strain pmr1, active compounds read low 1.02 | locus YGL173C, strain kem1, active compounds read low 1.01 | locus YGL227W, strain vid30, active compounds read low 1.02 | locus YGL240W, strain doc1, active compounds read low 0.957 | locus YGL248W, strain PDE1, active compounds read low 0.992 | locus YGL253W, strain hxk2, active compounds read low 0.998 | locus YGR135W, strain pre9, active compounds read low 1.04 | locus YGR252W, strain gcn5, active compounds read low 0.962 | locus YHR013C, strain ard1, active compounds read low 0.922 | locus YHR027C, strain rpn1, active compounds read low 1.01 | locus YHR030C, strain SLT2, active compounds read low 0.992 and 0.96 | locus YHR079C, strain IRE1 (second series), active compounds read low 1 | locus YHR079C, strain IRE1, active compounds read low 0.963 | locus YHR094C, strain hxt1, active compounds read low 1.01 | locus YHR129C, strain ARP1, active compounds read low 0.993 | locus YHR142W, strain chs7, active compounds read low 1 | locus YHR200W, strain rpn10, active compounds read low 1 | locus YIL066C, strain RNR3, active compounds read low 0.954 | locus YIL073C, strain SPO22, active compounds read low 1.06 | locus YIL125W, strain kgd1, active compounds read low 1 | locus YIR030C, strain dcg1, active compounds read low 0.994 | locus YJL092W, strain hpr5, active compounds read low 0.997 | locus YJL095W, strain BCK1 (second series), active compounds read low 1.02 | locus YJL095W, strain BCK1, active compounds read low 0.997 and 0.958 | locus YJL115W, strain asf1, active compounds read low 1 | locus YJL129C, strain trk1, active compounds read low 1.02 | locus YJL134W, strain LCB3, active compounds read low 1 | locus YJL154C, strain vps35, active compounds read low 1.01 | locus YJL164C, strain tpk1, active compounds read low 0.966 | locus YJL166W, strain qcr8, active compounds read low 1 | locus YJL168C, strain set2, active compounds read low 1.01 | locus YJL187C, strain SWE1 (second series), active compounds read low 0.974 | locus YJR043C, strain POL32, active compounds read low 0.964 | locus YJR066W, strain TOR1, active compounds read low 0.917 | locus YJR075W, strain HOC1, active compounds read low 0.979 | locus YKL009W, strain mrt4, active compounds read low 1.02
